High-throughput results (PubChem BioAssay)
Sampled rows, rich in hits. Any-hit rate of the full collection: about 12%.
CHX counter: Cycloheximide Counterscreen for Small Molecule Inhibitors of Shiga Toxin. cell reporter, cycloheximide protein synthesis inhibition counterscreen. hit rate 12% among 300,000. AID 2314, 2010. max response, %; in the data active = max response mostly above about 13%, no sharp cut-off; inactive = mostly below about 14%; also: read at 38.3 µM for the half of the compounds with a filed dose; 0% is about no effect
Shiga inhibitor: A qHTS for Small Molecule Inhibitors of Shiga Toxin; Vero cells, Shiga toxin protein synthesis inhibition reporter; inhibition, % at 38.7 µM; hit rate 9.2% among 290,000; in the data active = inhibition mostly above about 28%, no sharp cut-off; inactive = mostly below about 43%; also: 0% is about no effect
NS1 inh: qHTS Assay for Inhibitors of Influenza NS1 Protein Function; hit rate 0.4% among 270,000; Potency, µM (series often up to 46.1 µM), for the others: at the top dose activity, positive = more growth; also: potency is read from the fitted curve at half-maximal effect; actives are rising curves; nearly all actives have a fitted effect of over 50% in size
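Growth recovery, yeast-based: influenza A NS1 expressed in S. cerevisiae causes slow growth, and suppressors are detected by OD600. The parent strain without NS1 is used as positive control.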
SARS PLP yeast: qHTS of Yeast-based Assay for SARS-CoV PLP; S. cerevisiae expressing SARS-CoV PLpro, growth rescue; Potency, µM (doses to about 32.9 µM), inactives show at the top dose activity, positive = growth rescue, hits mostly activators; hit rate 0.19% among 330,000; also: potency is read from the fitted curve at half-maximal effect; 0% is about no effect; nearly all actives have a fitted effect of over 55% in size
Active calls of the source: *; i = inactive; ? = inconclusive; / = not tested or not shown; + = active, no number; [ ] = another dose, or the depositor's remark. Unless noted, calls follow the shape of the full dose curve.

SMILES	CHX counter	Shiga inhibitor	NS1 inh	SARS PLP yeast
CNC(=O)CCCN1C(=O)c2ccccc2Sc2ncccc21	-1.3	-5.5	4.3%	-0.1%
COc1cc(NC(=O)c2cccs2)c(C(=O)OCC(=O)NC(=O)NC(C)(C)C)cc1OC	-0.6	-9.6	3.8%	-3.6%
OCCNc1nc(Nc2cccc(O)c2)nc2ccccc12	-2.9	13.5	9.1%	-0.6%
COC(=O)c1ccc(N2C(=O)CC(SCCN)C2=O)cc1 (stereo not given)	42.4*	53.7*	18.1%	-25.9%
O=C(O)C1CSC2(CCN(Cc3ccccc3)CC2)N1 (stereo not given)	-2.2	-3.1	-1.1%	10.9%
CC1CCc2nc(NC(=O)c3ccc(N4C(=O)CCC4=O)cc3)sc2C1 (stereo not given)	12.7*	35.0*	15.7%	15.5%
CCN(CC)C(=O)c1cc2c(=O)c3cc(F)ccc3oc2nc1C	38.5*	63.7*	-5.3%	1.4%
O=C(Cn1nnc2c(cnn2-c2ccc(F)cc2)c1=O)c1ccccc1F	9.2	18.7	8.2%	-4.8%
COc1ccccc1C(=O)Nc1ccc2c(C)cc(=O)oc2c1	35.1*	106.9*	1.0%	-1.5%
O=C(N/N=C/C=C/c1ccccc1)c1ccncc1	0.3	-19.8	-0.4%	4.6%
N#Cc1cc2c(nc1SCC(=O)O)CCCCC2	19.0	57.7	5.0%	0.5%
O=C(Nc1nccs1)c1ccc(S(=O)(=O)NCc2cccs2)cc1	14.1	49.3	0.2%	2.8%
CCOC(=O)C1(Cc2cccc(Cl)c2)CCCN(C(=O)c2cccnc2)C1 (stereo not given)	-1.0	36.7	3.5%	0.7%
O=C(N/N=C/C=C\c1ccccc1[N+](=O)[O-])c1ccncc1	1.0	-8.5	/	-1.0%
COc1ccc(CCNC(=O)CN(C)S(=O)(=O)c2cccs2)cc1	/	/	/	0.6%
BrC(=C\c1ccccc1)/C=N/n1cnnc1	43.0*	30.6*	-0.9%	-7.5%
CC(C)(C)NC(=O)Nc1ccc(Br)cc1	38.6*	83.4*	0.7%	-1.2%
O=C(COC(=O)c1cccc(NC(=O)c2ccco2)c1)c1ccc(Br)cc1	79.8*	116.7*	-16.6%	-3.9%
CCCOC1CCCN(C(=O)c2cc(COc3ccc(F)c(F)c3)on2)C1 (stereo not given)	44.0*	109.3*	-5.0%	-1.2%
O=C(/C=C\c1ccccc1)Nc1nccs1	38.6*	58.8*	6.8%	-7.1%
CN(C)c1ccc(/C=C/C=C2/C(=O)NC(=O)N(c3ccccc3)C2=O)cc1	-2.0	11.9	-2.5%	-0.1%
Cc1ccc(/C=C2\CCC(C3CCCC3)C2=O)cc1 (stereo not given)	56.1*	61.4*	-3.9%	-3.3%
Cc1ccc(CNC(=O)C2CCCN2C(=O)Nc2cccc(Cl)c2)cc1 (stereo not given)	0.7	-2.6	0.7%	10.5%
Cn1cnnc1SCCOc1ccc(Cl)cc1	15.3*	88.3	3.5%	-0.2%
O=C(Nc1ccc(NC(=O)c2ccccc2Cl)nc1)c1ccncc1	7.7	14.7	-2.2%	0.6%
SMILES	CHX counter	Shiga inhibitor	NS1 inh	SARS PLP yeast
COc1ccc(-c2cnn3cc(-c4cccc(Cl)c4)cnc23)cc1	-5.9	-8.7	13.9%	-1.8%
Cc1ccc(-c2cc(C(=O)N/N=C/c3ccco3)[nH]n2)cc1	18.8	32.6	-13.4%	-9.8%
COC(=O)c1ccc(NC(=O)c2cccc(Cl)c2)o1	24.2*	58.3*	-32.3%	-11.2%
O=C1NCC2=C1C(c1ccc(Br)cc1)Nc1ccccc1N2 (stereo not given)	21.9*	77.4*	-22.5%	-2.4%
O=C(NC(=S)Nc1ccc(Cl)cc1)c1ccccc1	89.3*	71.5*	9.5%	0.2%
Cc1ccccc1-n1c(C)nnc1SCc1nc2ccccc2s1	33.0*	91.4*	-11.0%	5.9%
O=C(CCCl)Nc1cccc2cccnc12	48.4*	36.3	/	/
Cc1cccc(NC(=O)NNC(=O)CCc2ccccc2)c1	-0.4	-4.2	5.8%	0.9%
COc1cccc([C@@H]2Oc3ccc(OC)cc3C(=O)[C@H]2O)c1	39.5*	42.3*	0.4%	-3.4%
COC(=O)c1sc(-c2ccc(C(C)(C)C)cc2)cc1NC(=O)c1ccccc1C(=O)O	44.0*	83.8*	4.1%	-11.2%
CN(C)C(CNC(=O)c1ccc(NS(=O)(=O)c2ccc(F)c(F)c2)cc1)c1ccccc1 (stereo not given)	/	/	/	13.3%
Cc1c(C(=O)N2CCN(C(=O)c3ccco3)CC2)sc2nc(-c3ccc(F)cc3)cn12	-1.5	-6.0	?	1.1%
O=C(CCSc1ccc(Cl)cc1)N1CCN(c2ncccn2)CC1	16.7*	37.7	-52.7%	1.0%
Oc1ccccc1-c1cc(-c2ccccc2)no1	47.3*	+	-68.3%	-22.4%
CCOC(=O)N1CCN(C(=O)CSCC(=O)Nc2nc(-c3ccc(OC)cc3)cs2)CC1	10.2	-3.1	-10.6%	3.6%
C=CCN1C(=O)c2cccc3c(Br)ccc(c23)C1=O	4.1	5.9	/	-4.9%
CC(c1ccc(F)cc1)n1c(-c2cccs2)n[nH]c1=S (stereo not given)	-0.5	18.5	9.6%	0.0%
c1csc(-c2nc(-c3ccc(-c4ccon4)s3)no2)c1	56.1*	65.4*	-5.5%	-3.2%
Cc1ccc(Cn2ccc(NC(=O)c3noc4c3CCCCC4)n2)cc1	9.5	45.7	-6.2%	0.9%
CCOC(=O)C(NCCc1ccccc1F)(NC(C)=O)C(F)(F)F (stereo not given)	-2.6	-2.2	14.2%	25.3%
O=C(Nc1cc(C(F)(F)F)ccc1Cl)c1cccc(N2C(=O)CCC2=O)c1	-1.6	-5.6	2.5%	?
O=C(/C=C/c1ccccc1Cl)Nc1ccncc1	24.7*	66.8*	-79.1%	-16.8%
COCCN1CCN(C(=O)c2cc(COc3ccc(F)c(F)c3)on2)CC1	26.9*	25.8	-2.9%	0.6%
COC(=O)c1sc(NC(=O)COc2cccc3ccccc23)nc1C	-1.6	-14.8	2.3%	9.9%
Cc1cc(C)nc(Nc2n[nH]c(-c3ccccc3Br)n2)n1	47.6*	110.2*	-12.9%	-6.4%
SMILES	CHX counter	Shiga inhibitor	NS1 inh	SARS PLP yeast
Cc1nn(-c2ccccc2)c(Cl)c1/C=N/NC(=O)c1ccnn1C	34.2*	106.6*	0.3%	-4.6%
O=C(N/N=C/c1ccco1)c1cc(-c2ccccc2)n[nH]1	19.5*	45.7*	8.0%	-2.6%
O=C(NNC(=O)C1CC=CCC1)c1ccccc1Cl (stereo not given)	19.7*	57.9	5.6%	-5.1%
Cc1ccc(N2C(=O)NC(NC(=O)C3CC3)(C(F)(F)F)C2=O)cc1 (stereo not given)	-2.8	26.6	2.9%	-2.6%
Fc1ccc2nc(Nc3nc4cc5c(cc4s3)OCO5)sc2c1	59.2*	79.8*	28.5%	-35.1%
O=C(OCc1ccccc1)c1ccccc1O	/	/	/	-1.2%
Cc1cc(=O)oc2cc(NC(=S)NNC(=O)c3c(Cl)cnn3C)ccc12	22.9	47.9*	-8.8%	-8.5%
Cc1ccc(NC(=O)CCNC(=O)c2ccc(Br)cc2)nc1	17.9*	56.3*	-2.0%	-0.3%
O=C(CCC(=O)N1CCOc2ccccc21)NCCc1ccccc1	8.3*	12.3	8.5%	2.2%
Fc1cccc(Cl)c1-c1nnc2ccc3ccccc3n12	36.8*	34.7*	/	-1.5%
CCN(c1cccc(C)c1)C(C(=O)Nc1ccc(OC)cc1)c1cc2c(cc1[N+](=O)[O-])OCO2 (stereo not given)	11.1*	22.3	-10.6%	-5.8%
Clc1ccccc1Cn1nnc2ccccc21	-3.4	-4.2	4.2%	0.3%
CC(C)C(=O)NNC(=O)CN1CCN(c2nc(-c3ccccc3)cs2)CC1	-2.5	-9.5	1.7%	1.0%
C/C(=C\C(=O)c1ccccc1)Nc1ccc(Br)c(Cl)c1	22.6*	97.8	-9.3%	4.8%
